# Measured values: PubChem BioAssay AID504850 (National Center for Advancing Translational Sciences (NCATS), 2011)
# Screen size: about 2,300 compounds; about 1,200 (52%) were called active. About 34% were inconclusive and are not listed. The call rests on the fitted dose curve; in most records, active means well fitted inhibition curve with a large enough effect; inconclusive means small, poorly fitted or top-dose-only effect, or effect the other way; inactive means no such curve, though single readings can be large or run the other way. The set was probably picked from earlier hits. Some of the results follow.
# Assay: Confirmation screen for delayed death inhibitors of the malarial parasite plastid, 48 hour incubation; further: nearly all actives have a fitted effect of over 65% in size
# Conditions: P. falciparum-infected erythrocytes, luciferase growth; series mostly up to 28.7 µM
# How it was run: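 Erythrocytes infected with luciferase-expressing P. falciparum (2% hematocrit, 0.1% parasitemia) incubated with compounds 48 hours at 37 C, 5% CO2, in RPMI/Albumax. Growth inhibition scored as reduced luminescence after detection reagent.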
# Potency means the concentration at half of the fitted maximal effect.
row,Structure (SMILES),Potency
1,Cc1cccc[n+]1CC(=O)c1ccc(NC(=O)c2ccccc2)cc1,7.94 µM (active)
2,CC(Oc1cccc(Cl)c1)C(=O)Nc1cc(S(=O)(=O)N2CCOCC2)ccc1N1CCCCC1 (stereo not drawn),5.01 µM (active)
3,CC(C)CCSc1nc(N)c(C#N)cc1C#N,6.31 µM (active)
4,CCOc1ccc(NC(=O)C[n+]2ccc(N(C)C)cc2)cc1,2.51 µM (active)
5,COc1cccc(/C=N/NC(=O)c2nc(-c3ccccc3)cc(-c3ccccc3)n2)c1O,6.31 µM (active)
6,Cc1ccc(/C=N/NC(=O)CSc2nc3ccccc3c(=O)n2-c2ccccc2C)s1,11.2 µM (active)
7,CC(=O)c1ccc(N/N=C(/C(N)=O)C2=NC(C)(C)Cc3ccccc32)cc1,7.08 µM (active)
8,COc1cc(OC)c2c(-c3cccc(-c4cccc(N)c4)c3)cc(=O)oc2c1,10 µM (active)
9,Cc1nn(C(C)C(=O)NCCC2=CCCCC2)c(=O)c2nn(-c3ccccc3)c(C)c12 (stereo not drawn),12.6 µM (active)
10,Cc1ccc(-n2c(SCC(=O)Nc3ncc(Cl)cc3Cl)nc3ccccc32)cc1,11.2 µM (active)
11,Cc1cccc2cc3c(nc12)SC(=NCC1CCCO1)N(Cc1ccco1)C3 (stereo not drawn),1.78 µM (active)
12,Cc1ccc(CN(Cc2ccccn2)C(=O)Nc2ccc(C)c(C)c2)cc1,14.1 µM (active)
13,O=C(c1cccc(Cl)c1)c1nn(-c2ccccc2)c(=O)cc1C(F)(F)F,12.6 µM (active)
14,C=CCNC(=O)c1onc(CSc2ccc(C)c(C)c2)c1C(=O)O,inactive
15,Cc1c(NC(=S)NC(=O)C(C)(C)C)c(=O)n(-c2ccccc2)n1C,inactive
16,COc1ccc2[nH]cc(CCCN3C(=O)c4ccccc4C3=O)c2c1,inactive
17,CS(=O)(=O)N1CCN(c2ccc(NC(=O)c3ccc([N+](=O)[O-])o3)cc2)CC1,11.2 µM (active)
18,CCOC(=O)c1c(-c2ccc(C)cc2C)csc1NC(=O)CSc1nnnn1C,4.47 µM (active)
19,COc1cc(/C=C/C(=O)c2ccc(NS(=O)(=O)c3ccc(C)cc3)cc2)ccc1OC(F)F,12.6 µM (active)
20,COc1cccc(CNC(=O)c2cc3oc4ccccc4c3n2C)c1OC,inactive
21,Cc1cc(NC(=O)CSc2sc3c(O)cc(=O)[nH]c3c2C#N)ccc1Br,14.1 µM (active)
22,COc1ccc(NC2=C(NC(C)=O)C(=O)c3ccccc3C2=O)cc1,7.08 µM (active)
23,COc1ccccc1N1CCN(C(=O)c2noc(C(C)C)c2[N+](=O)[O-])CC1,10 µM (active)
24,Cc1cc(OCC(=O)N[C@@H](CSCc2ccccc2)C(=O)O)c2c(C)c(C)c(=O)oc2c1,14.1 µM (active)

row,Structure (SMILES),Potency
1,CCCCN1/C(=C/c2cccc[n+]2C)Sc2cc(NC(C)=O)ccc21,3.16 µM (active)
2,CC1CCC/C=C/C(=O)c2c(O)cc(O)cc2CC(=O)O1 (stereo not drawn),7.08 µM (active)
3,CCC1=C/C(=C/c2sc3ccccc3[n+]2CC)CC(C)(C)C1,5.62 µM (active)
4,COC(=O)c1ccc(Sc2nnnn2-c2ccccc2)c([N+](=O)[O-])c1,11.2 µM (active)
5,O=S(=O)(c1ccc(F)cc1)N1CCN(c2nc(-c3ccc(F)cc3)cs2)CC1,14.1 µM (active)
6,Cc1cc(C)cc(-n2c(N)c(C(=O)Nc3c(C)n(C)n(-c4ccccc4)c3=O)c3nc4ccccc4nc32)c1,4.47 µM (active)
7,O=C(C[n+]1cccc(CNC(=O)c2ccc(OC(F)F)cc2)c1)Nc1ccc(SC(F)F)cc1,5.62 µM (active)
8,O=C(CCl)Nc1ccc(Sc2ccc(NC(=O)CCl)cc2)cc1,2.51 µM (active)
9,Cc1ccc(S(=O)(=O)N(Cc2ccccc2)c2ccccc2C(=O)Nc2ccccc2C(=O)NCc2ccco2)cc1,2.51 µM (active)
10,O=C(NC(=C(Cl)Cl)S(=O)(=O)c1ccc(Cl)cc1)c1ccccc1,inactive
11,O=C(CCCN1C(=O)/C(=C/c2cccs2)SC1=S)Nc1ccc(O)cc1,11.2 µM (active)
12,Cc1ccc(SCC(=O)Nc2ccccc2C(=O)O)cc1,inactive
13,Cc1c(OCC(=O)NCc2cccnc2)ccc2c3c(c(=O)oc12)CCC3,inactive
14,CCC/C(C#CCCN1C(=O)c2ccccc2C1=O)=C1/c2ccccc2C(=O)N1c1ccccc1,7.94 µM (active)
15,COc1cc(/C=N/NC(=O)c2cc(-c3ccccc3OC(C)C)nc3ccccc23)ccc1O,14.1 µM (active)
16,Cc1cc(C)cc(NC(=O)c2cccnc2)c1,inactive
17,CC(NC(=O)Nc1ccc(Cl)cc1)c1ccc2c(c1)OCO2 (stereo not drawn),inactive
18,CSc1nnc(C)c(=O)[nH]1,inactive
19,CC(C)C[C@H](NC(=O)c1[nH]cnc1C(=O)N[C@@H](Cc1ccccc1)C(=O)OC(C)(C)C)C(=O)OC(C)(C)C,6.31 µM (active)
20,Cc1ccc(C)c(/C=C/C(=O)c2ccccc(=O)c2O)c1,14.1 µM (active)
21,CCOC(=O)C1CCN(C(=O)CCc2nnc3ccc(NCc4ccco4)nn23)CC1,10 µM (active)
22,O=C(NC1CC1)C1=C[C@@H](C2CCCCC2)C[C@@H](OCc2ccc(CO)cc2)O1,12.6 µM (active)
23,Cc1ccccc1C(=O)N1CCN(c2ccc(NC(=O)c3ccc([N+](=O)[O-])o3)cc2)CC1,10 µM (active)
24,COc1ccc(Cl)cc1NC(=O)C(C)NC(c1ccccc1)c1ccccc1 (stereo not drawn),8.91 µM (active)

row,Structure (SMILES),Potency
1,COc1cc(C2Oc3ccccc3C=C2[N+](=O)[O-])cc(OC)c1OC (stereo not drawn),14.1 µM (active)
2,CC1(C)CC(=O)c2sc(NC(=O)CCS(=O)(=O)c3ccccc3)nc2C1,inactive
3,Clc1ccc(-c2c[n+](Cc3ccc(Br)cc3)c3n2CCCCC3)cc1,0.199 µM (active)
4,CCOC(=O)c1c(NC(=O)CSc2c[nH]c3ccccc23)sc2c1CCCC2,14.1 µM (active)
5,O=C(CSc1nc2ccccc2n1-c1ccccc1)Nc1ncc(Cl)cc1Cl,11.2 µM (active)
6,Oc1ccc(Cl)cc1CNc1cnc2ccccc2c1,12.6 µM (active)
7,CCN1C(=O)c2ccccc2Sc2ccc(C(=O)NCCCN3CCCCC3)cc21,12.6 µM (active)
8,COc1ccc2c(CC(=O)OCC(=O)Nc3cccc(S(N)(=O)=O)c3)coc2c1,inactive
9,O=C(COc1ccccc1)N1CCN(S(=O)(=O)c2ccc(Br)cc2)CC1,11.2 µM (active)
10,Cc1ccc(S(=O)(=O)Nc2cccc3cccnc23)cc1,7.08 µM (active)
11,CN(C)c1ccc(CN(C(=O)c2ccccc2Br)C2CCS(=O)(=O)C2)cc1 (stereo not drawn),14.1 µM (active)
12,CCC/C(=N\NC(=O)c1ccco1)c1ccc(Cl)s1,11.2 µM (active)
13,COc1ccc([N+](=O)[O-])c(S(=O)(=O)c2ccccc2)n1,inactive
14,O=C(Nc1c2c(nn1-c1ccc([N+](=O)[O-])cc1)CS(=O)(=O)C2)c1cccs1,inactive
15,CC(=O)NC(C)c1nc2ccccc2n1CC(=O)N1C(C)CCCC1C (stereo not drawn),inactive
16,O=C(COC(=O)C1C2CC3OC(=O)C1C3C2)Nc1ccccc1 (stereo not drawn),inactive
17,COc1ccc(-n2nc(C#N)c(Cl)cc2=O)cc1,inactive
18,Cc1ccc(NC(=O)C(=Cc2ccc(C(=O)O)cc2)C(=O)Nc2ccc(C)cc2C)c(C)c1,10 µM (active)
19,Cc1ccnc(NCc2cccc3ccccc23)c1,12.6 µM (active)
20,CCN(CC)Cc1cc2[nH]c3c4ccc(Cl)cc4ncc3c2cc1OC,0.178 µM (active)
21,Cc1ccc(NC(=O)CN2C(=O)S/C(=C\c3ccccn3)C2=O)cc1C,inactive
22,Cc1ccccc1NC(=O)CCCn1nc(C)c2c(C)n(-c3ccccc3)nc2c1=O,10 µM (active)
23,Brc1ccccc1-c1nnc(COc2ncnc3c2cnn3-c2ccccc2)o1,inactive
24,COc1cc(CN2CCN(S(=O)(=O)c3ccccc3)CC2)cc(OC)c1OC,3.16 µM (active)

row,Structure (SMILES),Potency
1,O=C(CCN1C(=O)/C(=C/c2ccccc2Cl)SC1=S)N1CCOCC1,15.8 µM (active)
2,Fc1ccccc1N1CCN(c2ncnc3nc[nH]c23)CC1,inactive
3,Fc1cc2nc(-c3ccncc3)[nH]c2cc1F,10 µM (active)
4,CCC[C@H]1C[C@H](C(=O)N[C@@H]([C@H]2O[C@@H](SC)[C@@H](O)[C@@H](O)[C@@H]2O)[C@H](C)Cl)N(C)C1,0.631 µM (active)
5,COc1ccc2nc3sc(C(=O)NCCN4CCc5ccccc5C4)cc3cc2c1,8.91 µM (active)
6,Cc1nn(C(C)C(=O)Nc2ccccc2Cl)c(=O)c2nn(-c3ccccc3)c(C)c12 (stereo not drawn),14.1 µM (active)
7,CCOC(=O)CCC(=O)Nc1ncnc2c1C(c1ccccc1)c1c(ccc3ccccc13)O2 (stereo not drawn),8.91 µM (active)
8,C=CCc1cccc(CNc2ccc(Br)cc2)c1O,3.98 µM (active)
9,O=C(CCl)NCCN1C(=O)S/C(=C\c2cccnc2)C1=O,7.94 µM (active)
10,Cc1c(C#N)c(NC(=O)CCl)n(Cc2cccs2)c1C,3.98 µM (active)
11,O=C(CCl)Nc1c2c(nn1-c1ccccc1)CSC2,2.51 µM (active)
12,CCOCCCn1c(C)nc2c(c1=O)c1nc3ccccc3nc1n2CCC1=CCCCC1,7.08 µM (active)
13,CCOCCCNC(=O)/C(C#N)=C/c1ccc(-c2ccc(S(=O)(=O)N3CCOCC3)cc2)o1,14.1 µM (active)
14,O=C(/C=C/c1ccccc1)Nc1sc2c(c1C(=O)O)CCC2,inactive
15,Cc1cc(=O)oc2c3c(cc(OCC(=O)Nc4cccnc4)c12)OC(C)(C)CC3,3.98 µM (active)
16,CN(c1ccccc1)S(=O)(=O)c1cc(C(=O)N2CCN(c3ncccn3)CC2)ccc1Cl,11.2 µM (active)
17,N=c1c2c(n(Cc3ccc(Cl)cc3)c3c1CCC3)CCC2,0.562 µM (active)
18,CCOC(=O)c1c(C)c(-c2ccccc2)n(CC(=O)NCCCN(CC)CC)c1C,12.6 µM (active)
19,COc1ccc(CCNC(=O)/C(=C/c2cccnc2)NC(=O)c2ccccc2)cc1OC,12.6 µM (active)
20,Cc1cccc(C)c1NC(=O)CCCn1nc(C)c2c(C)n(-c3ccccc3)nc2c1=O,12.6 µM (active)
21,Cc1ccc(Cl)cc1Nc1nc(-c2sc(NC(=O)C(C)(C)C)nc2C)cs1,5.01 µM (active)
